Common to all, as to set-up: species or system human, MV4-11 + K-562 + COLO205 + SK-N-BE2 + OVCAR-8
Test [1] relates to ATM. The conditions noted are these: read-out: apparent Kd, n = 1.
Test [2] concerns CDC42BPG. The following applies: read-out: apparent Kd; compound concentrations: 100 nM and 1000 nM (sheet 'Samples'), CATDS: 9.9527078318265502E-2; n = 1.
Test [3] deals with DCTPP1. The following applies: read-out: apparent Kd; compound concentrations: 100 nM and 1000 nM (sheet 'Samples'), CATDS: 8.8490675480642905E-2; n = 1.
Test [4] has as its system DDR2. The conditions noted are these: read-out: apparent Kd; compound concentrations: 100 nM and 1000 nM (sheet 'Samples'), CATDS: 8.0656162840652496E-2; n = 1.
Test [5] has as its system FLT3. The conditions noted are these: read-out: apparent Kd, compound concentrations: 100 nM and 1000 nM (sheet 'Samples'), n = 1.
Test [6] has as its system IRAK4. The conditions noted are these: read-out: apparent Kd; compound concentrations: 100 nM and 1000 nM (sheet 'Samples'), CATDS: 7.99000406569913E-2; n = 1.
Test [7] has as its system MYLK3. The following applies: read-out: apparent Kd, compound concentrations: 100 nM and 1000 nM (sheet 'Samples'), n = 1.
The subject of test [8] is PIM2. The following applies: read-out: apparent Kd; compound concentrations: 100 nM and 1000 nM (sheet 'Samples'), CATDS: 8.1354023438197698E-2; n = 1.
For test [9], the system named is PRKAG1. The following applies: read-out: apparent Kd; compound concentrations: 100 nM and 1000 nM (sheet 'Samples'), CATDS: 8.6524001120503097E-2; n = 1.
Test [10] relates to TNIK. The conditions noted are these: read-out: apparent Kd; compound concentrations: 100 nM and 1000 nM (sheet 'Samples'), CATDS: 9.2286016750468006E-2; n = 1.
For test [11], the system named is AP1G1. The following applies: read-out: apparent Kd; compound concentrations:100 nM and 1000 nM (sheet 'Samples'); n = 1.
Test [12] has as its system AKT3. The conditions noted are these: read-out: apparent Kd, compound concentrations: 100 nM and 1000 nM (sheet 'Samples'), n = 1.
Test [13] has as its system MAPK10. The conditions noted are these: read-out: apparent Kd; compound concentrations: 100 nM and 1000 nM (sheet 'Samples'), CATDS: 0.16061628875685399; n = 1.
Test [14] concerns MAPK14. The following applies: read-out: apparent Kd; compound concentrations: 100 nM and 1000 nM (sheet 'Samples'), CATDS: 0.26404764630767302; n = 1.
For test [15], the system named is MAPK9. The conditions noted are these: read-out: apparent Kd; compound concentrations: 100 nM and 1000 nM (sheet 'Samples'), CATDS: 0.111534825966063; n = 1.
The subject of test [16] is NLK. The conditions noted are these: read-out: apparent Kd; compound concentrations: 100 nM and 1000 nM (sheet 'Samples'), CATDS: 0.289538211789438; n = 1.
Test [17] concerns PRKCQ. The following applies: read-out: apparent Kd; compound concentrations: 100 nM and 1000 nM (sheet 'Samples'), CATDS: 0.10805556024324001; n = 1.
Test [18] deals with PRKCZ. The following applies: read-out: apparent Kd; compound concentrations: 100 nM and 1000 nM (sheet 'Samples'), CATDS: 0.11125426430481999; n = 1.
The test system of test [19] is CHEK1. The conditions noted are these: read-out: apparent Kd; compound concentrations:100 nM and 1000 nM (sheet 'Samples'); n = 1.
Test [20] concerns GRK6. The conditions noted are these: read-out: apparent Kd; compound concentrations:100 nM and 1000 nM (sheet 'Samples'); n = 1.
For test [21], the system named is PDGFRB. The following applies: read-out: apparent Kd; compound concentrations:100 nM and 1000 nM (sheet 'Samples'); n = 1.
Test [22] deals with RET. The conditions noted are these: read-out: apparent Kd; compound concentrations:100 nM and 1000 nM (sheet 'Samples'); n = 1.
In test [23] the test system is RPS6KA6. The following applies: read-out: apparent Kd; compound concentrations:100 nM and 1000 nM (sheet 'Samples'); n = 1.
Test [24] concerns CDK16. The following applies: read-out: apparent Kd; compound concentrations: 100 nM and 1000 nM (sheet 'Samples'), CATDS: 8.8636413805305694E-2; n = 1.
Test [25] has as its system CDK2. The following applies: read-out: apparent Kd; compound concentrations: 100 nM and 1000 nM (sheet 'Samples'), CATDS: 0.14540297909740599; n = 1.
Test [26] relates to CDK5. The following applies: read-out: apparent Kd; compound concentrations: 100 nM and 1000 nM (sheet 'Samples'), CATDS: 0.117408744054376; n = 1.
Test [27] deals with CDK6. The conditions noted are these: read-out: apparent Kd; compound concentrations: 100 nM and 1000 nM (sheet 'Samples'), CATDS: 8.47728191524936E-2; n = 1.
Test [28] deals with CSNK2A1;CSNK2A3. The following applies: read-out: apparent Kd; compound concentrations: 100 nM and 1000 nM (sheet 'Samples'), CATDS: 0.11670425999811999; n = 1.
In test [29] the test system is CSNK2A2. The conditions noted are these: read-out: apparent Kd; compound concentrations: 100 nM and 1000 nM (sheet 'Samples'), CATDS: 0.126102528289014; n = 1.
The mark [30] stands for this setting: compound concentrations:100 nM and 1000 nM (sheet 'Samples').

Like-named read-outs stand apart in the source and are kept apart here.

With `NS(=O)(=O)c1cccc(N/C=C2\C(=O)Nc3ccccc32)c1` [GW275616X], the potency estimated from few doses is 294 nM in test [1] (compound concentrations: 100 nM and 1000 nM (sheet 'Samples'), CATDS: 0.21008347624398099); 1200 nM in [2]; 1600 nM in test [3]; 2060 nM in [4]; 1650 nM in test [5] (CATDS: 8.7421379442902306E-2); 2110 nM in test [6]. Further, the potency estimated from few doses in [7] (CATDS: 0.35041871443296002) is 137 nM; in test [8] it was 2010 nM; in [9], 1690 nM; in test [10], 1440 nM.
For `COc1cccc(OC)c1C(=O)Nc1cccc(-c2nn3ccccc3c2-c2ccnc(Nc3cccc(F)c3)n2)c1` [GSK361065A], the potency estimated from few doses in [11] is 895 nM.
As for `O=c1c(Oc2ccc(F)cc2F)cc2cnc(NC3CCOCC3)nc2n1C1CC1` [RO4399247-000], the potency estimated from few doses is 1390 nM in test [12] (CATDS: 0.120130462725208); 690 nM in [13]; 279 nM in [14]; 1740 nM in test [15]; 242 nM in [16]; 1930 nM in [17]. Also, in test [18], the potency estimated from few doses was 1750 nM.
Consider `COC(=O)Nc1nc2ccc(Oc3ccc(NC(=O)Nc4cc(C(F)(F)F)ccc4F)cc3)cc2s1.Cl` [GW693917A], for which, in test [1] (setting [30]), the potency estimated from few doses is 222 nM.
Consider `COc1cc(Nc2cnc(C#N)c(O[C@H](C)CN(C)C)n2)ncc1-c1cnn(C)c1` [CCT244747], for which the potency estimated from few doses was 179 nM in [1] (setting [30]); 39.7 nM in [19]; 1230 nM in [20]; 1490 nM in test [21]; 112 nM in test [22]; 460 nM in [23].
As to `NS(=O)(=O)c1ccc(Nc2cc(-c3ccc(O)c(F)c3)n[nH]2)cc1` [GW831091X], the potency estimated from few doses was 1690 nM in test [12] (CATDS: 8.6052459279118296E-2); 1550 nM in test [24]; 491 nM in test [25]; 759 nM in test [26]; 1770 nM in test [27]; 770 nM in test [28]. Also, the potency estimated from few doses in [29] is 652 nM; in test [5] (CATDS: 0.40008712572593402) it was 99.2 nM; in test [7] (CATDS: 8.3976923453049093E-2) it was 1830 nM.

The record behind these values is publication PMC11062922 (Nature Chemical Biology, 2023).
